Screens deposited in PubChem by National Center for Advancing Translational Sciences (NCATS).
HCV inh = blocks hepatitis C virus; Huh7.5.1 HCVcc-Cre infection, luciferase reporter, 44 h; Potency, µM (series often up to 41.8 µM), hits mostly inhibitors; hit rate 3.4% among 340,000
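Infectious HCVcc-Cre (~0.5 moi) was added to cells just after compound, with cells seeded 4 h earlier at 1,000 per well. Luciferase activity after 44 h culture reported infection; substrate was incubated 15 min at room temperature before reading.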
Pf growth 96h = P. falciparum growth inhibition at 96 hours. P. falciparum luciferase reporter growth, 96 h. Potency, µM (series often up to 28.7 µM), actives largely listed as inhibitors. hit rate 6.9% among 320,000. AID 504834
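Compounds incubated with erythrocytes infected by luciferase-expressing P. falciparum (2% hematocrit, 0.05% parasitemia final) for 96 hours, 37 C in 5% CO2. Growth inhibition scored as decreased luciferase luminescence.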
Sm TGR inh = blocks Schistosoma mansoni thioredoxin glutathione reductase | Q962Y6 | purified TGR, DTNB reduction, TNB absorbance 405 nm | Potency, µM (series often up to 114 µM), hits mostly inhibitors | hit rate 3% among 360,000; note: nearly all actives have a fitted effect of over 60% in size
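Kinetic colorimetric format: TGR-catalysed, NADPH-driven DTNB reduction monitored via TNB absorbance. Enzyme dispensed at 20 nM; compound exposure 15 min at room temperature before reaction start.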
Pf growth 48h = inhibits P. falciparum growth in the first generation, 48 h; P. falciparum luciferase growth in erythrocytes, 48 h; Potency, µM (titrated, usually from 28.7 µM), hits mostly inhibitors; hit rate 5.9% among 310,000
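Read-out is firefly luciferase luminescence from an integrated reporter in P. falciparum, so falling signal marks reduced parasite growth. Infected erythrocytes were at 2% hematocrit and 0.1% parasitemia (final) in Albumax-supplemented RPMI 1640.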
SARS PLP yeast = SARS-CoV PLP inhibition in yeast. hit rate 0.19% among 330,000. Potency, µM (titrated, usually from 32.9 µM), most hits filed as activators. S. cerevisiae expressing SARS-CoV PLpro, growth rescue; calls by dose curve; note: nearly all actives have a fitted effect of over 55% in size
HCMV inh = human cytomegalovirus inhibition; HFF cells, HCMV-luciferase reporter, 72 h; active compounds read low; activity change, negative = inhibition, % at 57.5 µM; hit rate 4.5% among 410,000; in the data active = activity change below about -60%; inconclusive = no clear call, values can overlap the other calls; inactive = above about -39%
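Inhibition of viral replication was scored as loss of reporter luminescence in HFFs infected with HCMV-luciferase (MOI 1 PFU/cell) for 72 h; compounds tested at 2 doses, normalized to buffer and Salinomycin controls.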
Hits are given with their value; 0 = inactive; ? = inconclusive; - = no result given; [ ] = another dose, or the depositor's remark. Hits are enriched below; roughly 15% of the tested compounds scored in any of these assays. Unless noted, calls come from the whole dose curve; as a rule, active = well fitted curve in the direction sought with a large enough effect; inconclusive = small, poorly fitted or top-dose-only effect, or another doubt; inactive = no such curve, though single readings can be large; an effect the other way counts as inactive or inconclusive.

SMILES	HCV inh	Pf growth 96h	Sm TGR inh	Pf growth 48h	SARS PLP yeast	HCMV inh
CC/C(=N/N=C(/CC)c1ccc(O)cc1)c1ccc(O)cc1	?	-	-	-	-	-99
CC(=O)Nc1cccc(NC(=O)CSc2nnc(Cc3cccn3C)n2-c2ccc(C)cc2)c1	0	4.1µM	?	?	0	0
Cc1cccc(C)c1NC1=NC2(CCCCC2)N=C(N)N1	0	0	0	?	0	0
CCOC(=O)C1CCN(C(=O)Cc2ccc(C)cc2)CC1	0	?	0	-	0	0
CCCOc1ccc(S(=O)(=O)Nc2ccccn2)c2ccccc12	0	0	0	0	0	0
CCc1noc2c1/C(=N\O)CC(c1ccccc1)C2 (stereo unspecified)	0	0	0	8.3µM	0	0
CCNc1nc(C)cc(COC)c1C#N	0	0[5.75 µM]	25.1µM	0	?	0
O=P(c1ccccc1)(c1ccccc1)c1ccccc1C(Br)Br	-	-	-	-	-	0
Cc1cc(C)nc(Nc2ccc(O)cc2)n1	0	0	0	-	0	0
C=C1SC(=Nc2ccccc2Cl)N(C(=O)c2sc3ccccc3c2Cl)C12CCCCC2	-	?	0	5.9µM	0	-
CCN(CC)S(=O)(=O)c1ccc(C(=O)Nc2cc3oc4ccccc4c3cc2OC)cc1	0	?	0	0	0	0
CC(C)(C)OC(=O)N1CCN(C(=O)c2nc[nH]c2C(=O)N2CCN(c3ccccc3)CC2)CC1	0	0	?	0	0	0
CC1(C)Oc2ccc3ccc(=O)oc3c2/C(=C/Nc2ccccc2)C1=O	10µM	0	0	-	0	?
Cc1ccc(C)c(OCC(=O)Nc2nonc2NC(=O)COc2cc(C)ccc2C)c1	0	0	0	?	-	0
COc1ccc(-c2ccc(S(=O)(=O)NCC3CCCO3)cc2)cc1 (stereo unspecified)	?	?	0	0	0	-
Cc1cc(C(C2C(=O)CC(C)(C)CC2=O)C2C(=O)CC(C)(C)CC2=O)cc(C)c1OC(F)F	0	0	32µM	0	?	0
CCOc1ccc(OCCSc2ccc(S(=O)(=O)N3CCN(C)CC3)cn2)cc1	11µM	15µM	0	?	0	0
COc1ccc(N2Cc3cccc(C(=O)Nc4ccc(F)cc4)c3C2=O)cc1	-	-	0	-	-	?
COc1ccccc1CC(Cc1nc2ccccc2[nH]1)c1nc2ccccc2[nH]1 (stereo unspecified)	?	0	0	?	0	0
COc1ccc(CCNC(=O)COC(=O)c2cc(S(=O)(=O)N3CCOCC3)ccc2C)cc1OC	0	-	-	-	0	0
O=C(Nc1ccc(Oc2cccnc2)cc1)C1CCN(Cc2ccccc2F)CC1	?	5.9µM	0	?	0	0
O=C(NC1CCN(Cc2ccccc2)CC1)c1ccccc1OCc1ccccc1Cl	?	?	0	?	0	-62.7
O=C(CSc1nc2ccccc2c(=O)[nH]1)N1CCOCC1	0	?	0	0	0	0
O=c1c2c(-c3ccccc3)csc2ncn1/N=C/c1cccc([N+](=O)[O-])c1O	0	0	0	0	0	0
O=C(CCCSc1nc(-c2ccco2)cc(C(F)(F)F)n1)NCC1CCCO1 (stereo unspecified)	?	0	50µM	?	0	0
SMILES	HCV inh	Pf growth 96h	Sm TGR inh	Pf growth 48h	SARS PLP yeast	HCMV inh
O=C(NC(Cc1ccc(O)cc1)C(=O)N=Nc1c(O)[nH]c2ccccc12)c1ccccc1 (stereo unspecified)	0	-	-	-	-	-83
O=C(C1=C[C@@H](c2ccc3c(c2)OCO3)C[C@@H](OCCCCO)O1)N1CCOCC1	0	?	45µM	?	0	0
CC(=O)c1cnc2ncnn2c1C	0	0	0	0	0	0
COc1cc2c(cc1OC)CN(C(=O)c1ccc(S(=O)(=O)N3CCCC3)cc1)CC2	0	0	0	0	0	0
Cc1cccc(NC(=S)N(CCN2CCOCC2)Cc2cc3cc4c(cc3[nH]c2=O)OCO4)c1	0	?	0	?	0	0
CCOc1ccc(NC(=O)CCS(=O)(=O)c2cccc3nonc23)cc1	-	-	0	-	-	0
CCCCCc1c(C)nc(N2CCc3ccccc3C2)[nH]c1=O	0	0	0	0	0	0
Cc1ccc(C)c2[nH]c(=O)c(C(c3nnnn3C(C)(C)C)N3CC=C(c4ccc(F)cc4)CC3)cc12 (stereo unspecified)	?	?	0	2.1µM	0	0
